Compound activity: PubChem, National Center for Advancing Translational Sciences (NCATS)
Six1-Eya2 inh: blocks human Six1 binding to Eya2 | Q15475+O00167 | AlphaScreen GST-Six1/His-Eya2 binding, biochemical; hits give low values | activity change, % (no concentration beside the values) | hit rate 0.56% among 360,000 | AID 651725; in the data active means activity change below about -65%; inconclusive means mostly about -30% to -63%; further: on the % scale 0 is the no-effect control and ±100 the full control effect
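GST-Six1 + His-Eya2 (5X stock: 250/500 nM); Tris pH 8.0, 300 mM NaCl, 0.05% BSA, 0.02% Tween 20; GSH donor/Ni acceptor beads; 1 h 37 °C dark; AlphaScreen readout.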
JMJD2A Tudor inh: blocks the human JMJD2A Tudor domain. AID 504339. AlphaScreen JMJD2A-Tudor / H3K4me3 peptide binding. hit rate 4.4% among 390,000. O75164. Potency, µM (top dose mostly 114 µM), for the others: at the highest dose activity change, negative = inhibition, usual class: inhibitors; further: potency means the concentration at half of the fitted maximal effect; on the % scale 0 is the no-effect control and ±100 the full control effect; nearly all actives have a fitted effect of over 50% in size
TDP1 inh: TDP1 (human) enzyme inhibition | recombinant TDP1, AlphaScreen DNA substrate cleavage | Potency, µM (titrated, usually from 130 µM), inactives show top-dose activity change, negative = inhibition, usual class: inhibitors | hit rate 0.28% among 350,000; further: potency means the concentration at half of the fitted maximal effect; on the % scale 0 is the no-effect control and ±100 the full control effect; nearly all actives have a fitted effect of over 40% in size
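Enzyme-compound mixtures sat 15 min at room temperature, followed by a 5 min reaction with 15 nM final substrate and 10 min with AlphaScreen beads. Recombinant human Tdp1 was used at 1 nM final.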
HP1b binding inh: inhibitors of HP1-beta chromodomain binding to methylated histone tails; P83916; AlphaScreen HP1-beta / biotin-H3K9me3 peptide binding; Potency, µM (doses to about 114 µM), inactives show at the top dose activity change, negative = inhibition, usual class: inhibitors; hit rate 0.56% among 390,000; AID 540317; further: potency means the concentration at half of the fitted maximal effect; nearly all actives have a fitted effect of over 70% in size
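HP1-beta protein (50 nM final) preincubated 30 min at room temperature with biotinylated H3(1-18)K9me3 peptide (50 nM) in PBS pH 7.4, 0.01% Tween-20, then compound added for 30 min. AlphaScreen streptavidin donor/nickel chelate acceptor beads (10 ug/mL final), 30 min dark, luminescence read.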
CtBP-E1A blk: CtBP/E1A binding inhibition; AlphaScreen GST-E1A/His-CtBP binding, 1536-well; hits give low values; activity change, % (no concentration beside the values); hit rate 0.49% among 340,000; AID 651724; in the data active means activity change below about -65%; inconclusive means mostly about -30% to -63%; further: on the % scale 0 is the no-effect control and ±100 the full control effect
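AlphaScreen with 125 nM GST-E1A and 125 nM His-CtBP (5X stocks) in Tris pH 8.0, 300 mM NaCl, BSA, Tween 20, TCEP. Compounds preincubated 2 h at 37 deg C, then glutathione donor/nickel acceptor beads added for 1 h at 37 deg C in dark.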
BAZ2B inh: BAZ2B (human) inhibition. Q9UIF8. AlphaScreen BAZ2B-H3K14Ac peptide displacement. Potency, µM (top dose mostly 114 µM), for inactives: at the top dose activity change, negative = inhibition, actives largely listed as inhibitors. hit rate 4.4% among 360,000. AID 504333; further: potency means the concentration at half of the fitted maximal effect; on the % scale 0 is the no-effect control and ±100 the full control effect; nearly all actives have a fitted effect of over 60% in size
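Multi-concentration screen (max 110 uM) measuring displacement of acetylated histone H3 peptide from BAZ2B by AlphaScreen, using 50 nM protein, 50 nM peptide and 10 ug/mL streptavidin donor plus Ni-chelate acceptor beads.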
An asterisk follows results filed as active; u = inconclusive; x = no result given; [ ] = another dose, or the depositor's remark. An excerpt weighted towards active compounds, which were near 5.3% of everything screened. Unless noted, the call rests on the fitted dose curve; in most records, active means well fitted inhibition curve with a large enough effect; inconclusive means small, poorly fitted or top-dose-only effect; inactive means no such curve, though single readings can be large or run the other way.

SMILES	Six1-Eya2 inh	JMJD2A Tudor inh	TDP1 inh	HP1b binding inh	CtBP-E1A blk	BAZ2B inh
Cc1cc(C)n(-c2nnc(C)n2NS(=O)(=O)c2ccc(F)cc2)n1	-0.7	u	2.9%	-2.6%	-1.6	u
C=CCN(c1ccccc1)S(=O)(=O)c1cccc(C(=O)O)c1	0.0	-7.3%	3.9%	33.4%	7.2	11.7%
CCCCCNC(=O)C(=O)C1C(=O)Nc2ccccc21 (stereo not drawn)	4.5	u	0.6%	51.5%	-11.6	79.4µM*
COc1cc2ncnc(NCc3cccs3)c2cc1OC	-15.4	4.8%	0.0%	48.7%	-0.5	-15.6%
CC(C)(C)c1ccc(C(=O)N2CCNCC2)cc1	9.5	5.4%	2.9%	19.0%	-1.8	1.5%
O=C(CCCOc1ccccc1)NCCc1ccccc1	11.7	-6.2%	-6.1%	34.8%	0.0	2.5%
O=C(O)CN1C(=O)/C(=C\c2ccccc2OCc2ccc(F)cc2)SC1=S	0.0	u	x	-10.5%	-0.9	-33.8%
Cc1ccc(-n2c(Cn3nc(C(F)(F)F)cc3C)n[nH]c2=S)cc1	0.7	56.2µM*	2.9%	2.6%	0.3	-24.6%
CCOC(=O)c1cccc(NC(=O)c2cn(-c3cccc(OC)c3)c(=O)c3ccccc23)c1	x	7.6%	3.9%	19.9%	x	1.2%
Cc1ccc(-c2noc(-c3nnn(CC(=O)Nc4ccc(C)c(Cl)c4)c3N)n2)cc1	x	-20.3%	8.5%	23.4%	x	-7.0%
CCOc1ccc(OCC)c(NS(=O)(=O)c2cc(-c3cc(C)no3)ccc2C)c1	x	-26.9%	2.6%	22.6%	x	-1.4%
Cn1c(-c2ccc3c(c2)OCO3)cnc1NC(=O)CCC(=O)NCCc1ccccc1	-5.6	56.2µM*	8.3%	-18.2%	-5.0	u
NS(=O)(=O)c1ccc(SCc2ccccc2)nc1	-2.2	-7.2%	x	28.9%	0.8	x
COc1ccc(NC(=O)CSC2=Nc3ccccc3C3=NC(CCC(=O)NCCc4ccccc4)C(=O)N23)c(OC)c1 (stereo not drawn)	x	-16.3%	2.5%	24.8%	x	-14.4%
CC(=O)C1=C(O)C(=O)N(c2ccc(C(=O)O)cc2)C1c1ccccc1 (stereo not drawn)	1.5	31.6µM*	-2.5%	8.8%	-6.8	u
Nc1ccccc1C(=O)NNc1c2ccccc2nc2ccccc12	u	31.6µM*	11.9%	17.8µM*	x	28.2µM*
CCCCNCCOCCOc1ccc(F)cc1	-11.7	5.01µM*	-10.0%	u	2.3	79.4µM*
CC(C)Oc1ccc(OCCn2c(=S)[nH]c3c(N)ncnc32)cc1	-0.7	5.62µM*	8.6%	u	x	-33.7%
Cc1ccc(C)c(S(=O)(=O)Nc2ccc(O)c3ccccc23)c1	-1.4	50.1µM*	x	15.8µM*	x	50.1µM*
O=C(O)c1ccn(Cn2cnc3ccccc32)n1	20.1	22.4µM*	2.0%	3.6%	-1.7	u
Cc1ccc(/C=C2\SC(=S)N(CCCC(=O)N3CCOCC3)C2=O)cc1	-5.9	20µM*	10.1%	u	0.2	11.2µM*
CCCN(CCC)S(=O)(=O)c1ccc(NC(=O)Cc2cccs2)cc1	2.6	u	-3.4%	12.1%	10.2	u
CSc1nc(-c2ccc(Cl)cc2Cl)[nH]c(=O)c1C#N	-72.0*	-18.3%	2.6%	4.4%	u	-0.3%
O=C(CC1SC2=NCCN2C1=O)Nc1ccc(Cl)cc1 (stereo not drawn)	7.9	-9.2%	2.2%	16.9%	-10.7	-0.1%
CCOC(=O)c1scc(-c2ccccc2)c1S(=O)(=O)N1CCN(c2ccc(Cl)cc2)CC1	x	-15.0%	7.1%	28.2%	x	-31.1%
CCc1nnc(NC(=O)c2sc3nc4c(cc3c2N)CCCCCC4)s1	0.8	-24.8%	50.1µM*	-3.5%	0.4	-11.6%
C=CCc1cc(OC)ccc1OCCCCn1cncn1	3.7	5.62µM*	6.6%	u	x	50.1µM*
c1ccc(NCc2ccccn2)cc1	-2.1	-32.2%	5.9%	16.9%	x	79.4µM*
COc1ccc(-n2c(Cn3nc(C(F)(F)F)cc3C)n[nH]c2=S)cc1	2.5	u	7.7%	26.8%	9.8	0.4%
O=C1CC2(CCCC2)CC(=O)N1CCCCNC[C@H]1COc2ccccc2O1	x	x	2.7%[56.1 µM]	x	x	x
